Assay [1] in a line: polyglutamine-triggered caspase-3 activation inhibitors, cell-based (AID 1583). The note with it: polyglutamine-induced caspase-3 activation, cell assay; stronger effect = higher value;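 tested at 10 µM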.
Assay [2] is described as follows: suppressors of polyQ aggregation in yeast, 75Q-TubU reporter (AID 1593). The note with it: Yeast 75Q polyglutamine aggregation reporter.
Assay [3] is described as follows: rescue of polyQ-huntingtin neuronal dysfunction in worms, whole organism, C. elegans mechanosensory neurons, N-terminal huntingtin (AID 1599). The note with it: touch response, stronger effect = higher value.
Assay [4] can be described thus: inhibitors of mitochondrial cytochrome c release, biochemical, purified mitochondria (AID 1603).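 Note: mouse liver mitochondria challenged with calcium chloride; signal normalized to the plate average as 100%.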 The note with it: stronger effect = lower value.
Assay [5] in a line: inhibitors of polyQ protein aggregation (AID 1604). The note with it: polyglutamine-induced protein aggregation inhibition assay; stronger effect = higher value; tested at 2.5 µM.
Assay [6] in a line: enhancers of glutamate uptake in motor neurons, MN-1 cell line (AID 1612).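 Note: tested at 1 µM final; 0% = mean of DMSO vehicle wells on each plate; positive means more glutamate uptake than control and negative means less.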 The note with it: MN-1 motor neuron cells, stronger effect = higher value.
Assay [7] in a line: suppressors of polyglutamine aggregation in yeast, 75Q-TubH (AID 1616). The note with it: S. cerevisiae 75Q-TubH polyglutamine aggregation suppression; stronger effect = higher value.
Assay [8] can be described thus: liver-stage malaria parasite growth inhibition, primary screen, cell-based, HepG2, luciferase luminescence, HepG2 viability (AID 624349).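 Note: 100% = mean of DMSO negative control wells on the same plate.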 The note with it: P. berghei liver stage in HepG2, luciferase luminescence, concentration not given here; parasite load remaining: stronger effect = lower value; viability: measured here: HepG2 viability without parasites.
Assay [9] can be described thus: differential killing of epithelial or mesenchymal cells, primary screen, imaging, PC-3E GFP, TEM4-18 mCherry, co-culture (AID 1345086;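 active = compounds killing one labelled cell type while sparing the other, by normalised counts and ratio limits, not self-fluorescent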;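 for all read-outs here: cells exposed to compound for 72 h before imaging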;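 for red/green cell ratio (normalised): normalised mesenchymal count divided by normalised epithelial count so high means epithelial killing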). The note with it: imaging cell counts, at 1 µM; for red/green cell ratio (normalised): actives lie on both sides, counts scaled to control wells, 1 = unselective.
The nature of assay [10]: sensitizers of A549 cells to miR-34 induction, primary screen, imaging, A549 dox-inducible miR-34, nuclei and caspase counts (AID 1347080;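 active = compounds whose cell count with miR-34 switched on is under 0.7 times the count with it off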). The note with it: A549 miR-34 inducible, Hoechst nuclei count, 48 h.
Assay [11] is described as follows: viability rescue of complex I mutant cybrids, primary screen, cell-based, galactose medium, ATP luminescence (AID 1645843;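 active = z-score of at least 1.8 in each of two replicates, scored against plate mean and spread of sample wells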;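 note: positive z means more ATP and so rescue of galactose-driven cybrid death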). The note with it: complex I mutant cybrid cells, 72 h, stronger effect = higher value.
Assay [12] can be described thus: reducers of polyQ inclusions in PC12 cells, cell-based, NGF-treated PC12, GFPQ80 (AID 1614).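 Note: lower means fewer inclusions and 0 means no inclusions at all.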 The note with it: PC12 NGF-treated GFP-polyQ80 inclusion reduction.
The mark [13] stands for this setting: measured here: epithelial PC-3E GFP cell survival.
The mark [14] stands for this setting: measured here: mesenchymal TEM4-18 mCherry cell survival.
Setting [15] is: stronger effect = lower value, cell number ratio, induced over uninduced.
The mark [16] stands for this setting: measured here: relative caspase fold change +Dox/-Dox.
Setting [17] is: measured here: total cells with miR-34 induction, stronger effect = lower value.
Setting [18] is: measured here: total cells without miR-34 induction.

Where “and” joins values, the source holds several entries; their conditions need not be identical. Equal entries are not always repeated. For part of these data: Results with a measured potency or affinity are listed apart. Calls of active or inactive are those of the source. Cut-off read from the data, not from the text of the source, unless noted: active = parasite load remaining mostly below about 12% (no sharp cut-off); inactive = mostly above about 10%.

Usually inhibition stands for the drop in the measured response relative to a control, in per cent. For orientation: viability means a per cent measure of how many cells are alive, often set against a control. In the case of `CCCCCC(=O)O[C@]1(C(C)=O)CCC2C3CCC4=CC(=O)CC[C@]4(C)C3CC[C@@]21C` (stereo not given in full), in assay [1], the inhibition amounted to 18.1%. Besides, the score in assay [2] is -0.83. In assay [3], the rescue above control was -3.14. Also, the cytochrome c release ratio in assay [4] is 0.32. Further, in assay [5], the inhibition of aggregation stood at 35%. Moreover, the glutamate uptake change in [6] was found to be 9.62%. The same compound registered an aggregation suppression score in assay [7] of 0.43. Besides, the parasite load remaining in assay [8] is 13.1% (inactive) and 0.105% (inactive). For the same compound, the viability in assay [8] was 72.1% and 76.8%. Moreover, the red/green cell ratio (normalised) in assay [9] is 1.01 (inactive). Also, the values for the normalised cell number in assay [9] (setting [13]) and in [9] (setting [14]) were 1.08 and 1.09, respectively. The fold change in assay [10] (setting [15]) was 0.912 (inactive); in assay [10] (setting [16]), 1.72. Further, the cell count stood at 7140 in [10] (setting [17]) and 7840 in assay [10] (setting [18]).

On to `C[C@]12CCC3c4ccc(O)cc4CCC3C1CC[C@@H]2OC(=O)CCC1CCCC1` (stereo not given in full), for which the inhibition in assay [1] turned out to be 30.9%. Further, the score in assay [2] is -0.35. Besides, the rescue above control in assay [3] was -0.57. Further, in [4], the cytochrome c release ratio amounted to 0.97. In [5], the inhibition of aggregation turned out to be 94.4%. In [6], the glutamate uptake change was -6.63%. In assay [7], this compound showed an aggregation suppression score of 0.396. The parasite load remaining in assay [8] was 77.3% (inactive) and 37.9% (inactive). The viability in [8] is 74.2% and 90.6%. In addition, in [9], the red/green cell ratio (normalised) was 1.54 (inactive). The normalised cell number came out at 0.83 in assay [9] (setting [13]) and 1.27 in assay [9] (setting [14]). Besides, the fold change is 1 (inactive) in assay [10] (setting [15]) and 1.31 in assay [10] (setting [16]). The cell count in assay [10] (setting [17]) and in assay [10] (setting [18]) was 11300 in each case.

Take `C[C@]12CCC(=O)C=C1CCC1C2C(=O)C[C@@]2(C)C1CC[C@]2(O)C(=O)CO` (stereo not given in full): the red/green cell ratio (normalised) in assay [9] was 0.7 (inactive). Further, the values for the normalised cell number in assay [9] (setting [13]) and in [9] (setting [14]) were 1.3 and 0.91, respectively. Besides, the fold change in assay [10] (setting [15]) was 0.915 (inactive); in assay [10] (setting [16]), 1.12. Further, the figures for the cell count in assay [10] (setting [17]) and in [10] (setting [18]) were 9120 and 9960, respectively. Further, the z-score in assay [11] is 0.345 (inactive).

Regarding `C[C@@H]1CC2C3CCC4=CC(=O)C=C[C@]4(C)[C@@]3(F)[C@@H](O)C[C@]2(C)[C@@]1(O)C(=O)COP(=O)(O)O` (stereo not given in full), the inhibition in assay [1] was -13.7%. Besides, the score in [2] turned out to be 2.71. Also, the rescue above control in assay [3] is -9.5. Also, in [4], the cytochrome c release ratio came out at 0.74. Further, in [5], the inhibition of aggregation was found to be 70.1%. In assay [6], the glutamate uptake change stood at 6.45%. This compound came in with an inclusion score in [12] of 2.5. The compound further yielded an aggregation suppression score in assay [7] of 1.87. In addition, the parasite load remaining in assay [8] was 113% (inactive) and 77.9% (inactive). In addition, the viability in assay [8] was 75.1% and 87%. Also, in [9], the red/green cell ratio (normalised) is 1.5 (inactive). Further, the normalised cell number in assay [9] (setting [13]) was 1.11; in assay [9] (setting [14]), 1.67. Moreover, the figures for the fold change in assay [10] (setting [15]) and in [10] (setting [16]) were 0.847 (inactive) and 1.88, respectively. Further, the values for the cell count in assay [10] (setting [17]) and in assay [10] (setting [18]) were 7240 and 8540, respectively.

Take `CCCCC(=O)O[C@H]1CCC2C3CCc4cc(O)ccc4C3CC[C@@]21C` (stereo not given in full): the inhibition in assay [1] came to 15.8%. In addition, the score in [2] was -2.02. In [3], this compound displayed a rescue above control of 17.4. For the same compound, in assay [4], the cytochrome c release ratio turned out to be 1.02. Moreover, in [5], the inhibition of aggregation is 26.4%. Besides, in [6], the glutamate uptake change is 19.7%. The same compound displayed an aggregation suppression score in assay [7] of 0.271. Moreover, the parasite load remaining in assay [8] is 83% (inactive) and 44.1% (inactive). Besides, in assay [8], the viability is 74.5% and 87.8%. The red/green cell ratio (normalised) in assay [9] was 0.95 (inactive). Besides, the normalised cell number in assay [9] (setting [13]) is 0.89; in assay [9] (setting [14]) it was 0.84. In addition, the fold change is 0.938 (inactive) in assay [10] (setting [15]) and 1.71 in assay [10] (setting [16]). Moreover, the figures for the cell count in assay [10] (setting [17]) and in assay [10] (setting [18]) were 10200 and 10900, respectively.

Turning to `C[C@]12C=CC(=O)C=C1CCC1C2C(=O)C[C@@]2(C)C1CC[C@]2(O)C(=O)CO` (stereo not given in full), the inhibition in [1] is 10.6%. Also, the score in [2] turned out to be 1.16. The same compound came in with a rescue above control in [3] of 5.79. Further, the cytochrome c release ratio in assay [4] was 0.79. In addition, the inhibition of aggregation in assay [5] was -17.6%. The glutamate uptake change in assay [6] was -8.9%. In assay [12], this compound came in with an inclusion score of 2. The aggregation suppression score in assay [7] is 1.29. The parasite load remaining in [8] is 71.9% (inactive) and 35.5% (inactive). Further, the viability in assay [8] is 73% and 91%. In assay [9], the red/green cell ratio (normalised) was 1.16 (inactive). In addition, the normalised cell number in assay [9] (setting [13]) worked out at 0.94; in [9] (setting [14]), 1.1. Besides, the values for the fold change in [10] (setting [15]) and in [10] (setting [16]) were 0.854 (inactive) and 2.55, respectively. Also, the cell count in assay [10] (setting [17]) was 10500; in assay [10] (setting [18]), 12300.

The record behind these values is PubChem BioAssay.
